CHT block: inhibits the human high affinity choline transporter; CHT-expressing cells, membrane potential dye, choline response; stronger effect = lower value; actives 0.86% (n = 310,000); Q9GZV3; B-score at 10 µM;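 active means B-score over 3 SD under the library average, and starting fluorescence ratio not unusually high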;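 further: choline stimulus applied at its EC90 after an EC20 pre-addition; B-score computed on integrated fluorescence ratio after choline addition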
Target sequence (Q9GZV3 whole entry, looked up): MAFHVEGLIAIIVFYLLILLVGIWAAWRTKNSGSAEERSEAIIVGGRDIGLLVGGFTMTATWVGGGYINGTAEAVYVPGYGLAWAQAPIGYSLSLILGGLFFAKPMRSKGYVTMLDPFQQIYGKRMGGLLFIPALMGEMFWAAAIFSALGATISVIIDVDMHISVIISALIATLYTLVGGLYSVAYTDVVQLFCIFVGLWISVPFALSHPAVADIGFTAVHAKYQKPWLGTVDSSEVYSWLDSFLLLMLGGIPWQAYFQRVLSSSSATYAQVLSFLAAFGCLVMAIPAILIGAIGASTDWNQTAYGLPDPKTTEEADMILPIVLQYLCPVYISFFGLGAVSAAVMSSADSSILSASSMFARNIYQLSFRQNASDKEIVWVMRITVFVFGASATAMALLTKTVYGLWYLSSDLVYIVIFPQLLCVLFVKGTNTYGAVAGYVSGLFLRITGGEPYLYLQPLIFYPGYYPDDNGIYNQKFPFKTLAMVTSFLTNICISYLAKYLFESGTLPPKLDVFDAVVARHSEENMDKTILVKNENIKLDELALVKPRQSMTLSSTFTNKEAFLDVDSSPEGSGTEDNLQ
ANO1 activ: mouse TMEM16A channel activation, primary screen; Q8BHY3; HEK293 TMEM16A/YFP-H148Q/I152L, iodide quench fluorescence; stronger effect = lower value; B-score at 10 µM; AID 623877; actives 0.3% (n = 340,000);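 active means fluorescence-ratio B-score plate-corrected deviation score at least 3 library SD below zero, with starting fluorescence score within 5 deviations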;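 further: channel opened by trigger with iodide after compound preincubation; score built on the fluorescence ratio of max minus min over baseline; more negative score means more quench and so TMEM16A activation or potentiation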
ANO1 block: inhibitors of mouse TMEM16A calcium-activated chloride channel; actives 1.2% (n = 310,000); HEK293 TMEM16A/YFP iodide influx fluorescence, ionomycin; normalized B-score (activity score, 25-100; higher = stronger inhibition) at 10 µM; AID 588511;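 active means ratio plate-corrected score three or more library SD toward inhibition, starting fluorescence score within five deviations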;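 further: score derived from kinetic fluorescence span divided by baseline fluorescence per well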
CHT allo act: human CHT allosteric activation. Q9GZV3. CHT-expressing cells, membrane potential dye, choline EC20; stronger effect = higher value; LV-AA mutant CHT in HEK293 cells. B-score at 10 µM. actives 0.49% (n = 310,000);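 active means initial fluorescence not abnormally high and integrated response B-score, plate-corrected, over 3 SD above library mean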
CHT act confirm: human CHT activation, confirmatory screen; AID 504833; CHT-expressing cells, membrane potential dye fluorescence (FDSS); % of choline EC20–EC90 response window; HEK293 expressing CHT LV-AA mutant; choline added at its EC20; activation, % at 10 µM; actives 91% (n = 2,500); shares compounds with CHT allo act;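 active means primary screen active, with duplicate mean activation above negative control mean plus 3 SD, cut at about 11% in these data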
HEK293 MP dye: CHT activator counter-screen hit in parental HEK293 cells | shares compounds with CHT allo act | membrane potential dye fluorescence (FDSS); measured after EC20 choline addition | ratio readout change at 10 µM, hits read low | actives 62% (n = 2,500);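 active means duplicate-averaged ratio beyond 3 SD from buffer wells, up or down, though filed actives are nearly all decreases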
* = called active by the depositor. An excerpt weighted towards active compounds, which were near 2.3% of everything screened.

Results for CN(C)c1ccc(-c2nc3cnccn3c2Nc2ccc3c(c2)OCCO3)cc1 ?
CHT block: inactive; ANO1 activ: inactive; ANO1 block: inactive; CHT allo act: 7.1*; CHT act confirm: 59*; HEK293 MP dye: -23*

Results for COc1ccc2c(c1)c(C(=O)CN1CCC(C(N)=O)CC1)c(C)n2C ?
CHT block: inactive; ANO1 activ: inactive; ANO1 block: inactive; CHT allo act: 6.3*; CHT act confirm: 65*; HEK293 MP dye: -51*

Results for CC1=NN(c2nc3ccccc3[nH]2)C(=O)/C1=C/N(C)C ?
CHT block: inactive; ANO1 activ: inactive; ANO1 block: inactive; CHT allo act: inactive; CHT act confirm: 46*; HEK293 MP dye: -33*

What do the screens show for `Cc1csc(NC(=O)c2ccccc2O)n1`?
CHT block: inactive; ANO1 activ: inactive; ANO1 block: inactive; CHT allo act: inactive

What do the screens show for `O=C(CCC1CCCCC1)NCCN1C2=NC[C@@H](Cc3ccccc3)N2C[C@H]1Cc1ccc(O)cc1`?
CHT block: inactive; ANO1 activ: inactive; ANO1 block: inactive; CHT allo act: 13*; CHT act confirm: 37*; HEK293 MP dye: inactive

Results for Brc1cc2c(cc1Br)OCCOCCOCCOCCO2 ?
CHT block: inactive; ANO1 activ: inactive; ANO1 block: inactive; CHT allo act: inactive

What do the screens show for `Cc1ccc(-n2c(SCCN)nnc2-c2cccc(C)c2)cc1`?
CHT block: inactive; ANO1 activ: inactive; ANO1 block: inactive; CHT allo act: inactive; CHT act confirm: 17*; HEK293 MP dye: inactive

What do the screens show for `O=C(Nc1ccc(Br)c(C(F)(F)F)c1)c1ccccc1`?
CHT block: inactive; ANO1 activ: inactive; ANO1 block: inactive; CHT allo act: inactive

What do the screens show for `O=C1N(Cc2cccc(Cl)c2)C[C@@H]2C[C@@H](c3cccc4ncccc34)N3CCC[C@@]123`?
CHT block: inactive; ANO1 activ: inactive; ANO1 block: inactive; CHT allo act: inactive

What do the screens show for `CN1C(=O)Cc2cc(S(=O)(=O)NCc3cccs3)ccc21`?
CHT block: inactive; ANO1 activ: inactive; ANO1 block: inactive; CHT allo act: inactive

What do the screens show for `CC(C)C(=O)N1CCC2(CC1)Oc1ccc(Cl)cc1C(=O)C21CC(c2ccccc2)=NO1` (stereo unspecified)?
CHT block: inactive; ANO1 activ: inactive; ANO1 block: inactive; CHT allo act: inactive; CHT act confirm: 6; HEK293 MP dye: inactive

What do the screens show for `CCc1cc(Br)ccc1NC(=S)NCCc1ccccc1`?
CHT block: inactive; ANO1 activ: inactive; ANO1 block: inactive; CHT allo act: inactive; CHT act confirm: 12*; HEK293 MP dye: inactive

Results for C=CCn1c(SCCN2CCCC2)nc2c([nH]c3ccccc32)c1=O ?
CHT block: inactive; ANO1 activ: inactive; ANO1 block: inactive; CHT allo act: 6.5*; CHT act confirm: 40*; HEK293 MP dye: -41*

How did CN(Cc1ccccc1)C(=O)c1ccccc1N(C)S(=O)(=O)c1ccccc1 do in these assays?
ANO1 activ: inactive

What do the screens show for `Cc1ccc(C)c(OC(C)C(=O)Nc2nccs2)c1` (stereo unspecified)?
CHT block: inactive; ANO1 activ: inactive; ANO1 block: inactive; CHT allo act: inactive

How did COc1cccc(NC(=O)CN(C)C(=O)c2ccc3c(c2)S(=O)(=O)N=C2CCCCCN23)c1 do in these assays?
CHT block: inactive; ANO1 activ: inactive; ANO1 block: inactive; CHT allo act: inactive

How did COc1ccc(-c2noc(CN3CCCCC3c3nccn3C)n2)cc1 (stereo unspecified) do in these assays?
CHT block: inactive; ANO1 activ: inactive; ANO1 block: inactive; CHT allo act: 11*; CHT act confirm: 49*; HEK293 MP dye: inactive

How did Cc1ccc(C(=O)N2CCN(c3ncnc4c(C)csc34)CC2)cc1 do in these assays?
CHT block: inactive; ANO1 activ: inactive; ANO1 block: inactive; CHT allo act: inactive
